Experimental data published in PubChem BioAssay (NCATS).
Inconclusive results are not listed. Activity calls are given as the source filed them. Calls come from the whole dose curve; as a rule, active = well fitted curve in the direction sought with a large enough effect; inconclusive = small, poorly fitted or top-dose-only effect, or another doubt; inactive = no such curve, though single readings can be large; an effect the other way counts as inactive or inconclusive.

Assays:
[1] = Quantitative High-Throughput drug screen in 47 multiple myeloma cell lines against the NCATS MIPE library collection: KHM11_PLB cell viability assay (AID 1918962); note: nearly all actives have a fitted effect of over 35% in size
Method in brief: (§1)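 Approved and investigational drugs from MIPE 4.0 were added by pin tool to 500 cells per well. After 48 hours at 37C, ATP-based CellTiter-Glo luminescence indicated remaining viability.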

[2] = Quantitative High-Throughput drug screen in 47 multiple myeloma cell lines against the NCATS MIPE library collection: JIM3_ECACC cell viability assay (AID 1918963; note: nearly all actives have a fitted effect of over 35% in size)
Method in brief: as §1

[3] = Quantitative High-Throughput drug screen in 47 multiple myeloma cell lines against the NCATS MIPE library collection: INA6_PLB cell viability assay (AID 1918965; note: nearly all actives have a fitted effect of over 55% in size)
Method in brief: (§2)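 Inhibition of cell viability is measured here. Each line was plated at 500 cells per well, treated with MIPE 4.0 drugs, kept 48 hours at 37C, then assayed for ATP content by CellTiter-Glo luminescence.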

[4] = Quantitative High-Throughput drug screen in 47 multiple myeloma cell lines against the NCATS MIPE library collection: H1112_PLB cell viability assay (AID 1918967; note: nearly all actives have a fitted effect of over 30% in size)
Method in brief: (§3)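 Myeloma cell lines, 500 cells per well, exposed to MIPE 4.0 library compounds for 48 h at 37C, 5% CO2. Viability from ATP by CellTiter-Glo luminescence; normalised to DMSO (100%) and media-only (0%) wells.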

[5] = Quantitative High-Throughput drug screen in 47 multiple myeloma cell lines against the NCATS MIPE library collection: Karpas25_ECACC cell viability assay (AID 1918968; note: nearly all actives have a fitted effect of over 35% in size)
Method in brief: as §3

[6] = Quantitative High-Throughput drug screen in 47 multiple myeloma cell lines against the NCATS MIPE library collection: KMS27_JCRB cell viability assay (AID 1918970); settings: KMS27 myeloma cells, CellTiter-Glo ATP viability, 48 h; viability (% of DMSO): at 45.8 µM (top of the series); note: nearly all actives have a fitted effect of over 30% in size
Method in brief: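 KMS27_JCRB myeloma cells, 500 per well, exposed 48 h at 37 C, 5% CO2 to MIPE 4.0 compounds. Viability from ATP by CellTiter-Glo luminescence, normalized to DMSO (100%) and medium-only (0%) wells.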

[7] = Quantitative High-Throughput drug screen in 47 multiple myeloma cell lines against the NCATS MIPE library collection: KMS12PE_JCRB cell viability assay (AID 1918972); note: nearly all actives have a fitted effect of over 30% in size
Method in brief: as §2

[8] = Quantitative High-Throughput drug screen in 47 multiple myeloma cell lines against the NCATS MIPE library collection: KMS20_JCRB cell viability assay (AID 1918973); note: nearly all actives have a fitted effect of over 45% in size
Method in brief: as §3

[9] = Quantitative High-Throughput drug screen in 47 multiple myeloma cell lines against the NCATS MIPE library collection: MOLP8_DSMZ cell viability assay (AID 1918977); note: nearly all actives have a fitted effect of over 45% in size
Method in brief: (§4)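 ATP-based luminescence (CellTiter-Glo, 5 min RT incubation) quantified surviving cells following two days' treatment with MIPE 4.0 agents at 37 °C, 5% CO2.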

[10] = Quantitative High-Throughput drug screen in 47 multiple myeloma cell lines against the NCATS MIPE library collection: NCIH929_DSMZ cell viability assay (AID 1918978); note: nearly all actives have a fitted effect of over 35% in size
Method in brief: as §4

[11] = Quantitative High-Throughput drug screen in 47 multiple myeloma cell lines against the NCATS MIPE library collection: OCIMY1_PLB cell viability assay (AID 1918979); note: nearly all actives have a fitted effect of over 35% in size
Method in brief: as §4

[12] = Quantitative High-Throughput drug screen in 47 multiple myeloma cell lines against the NCATS MIPE library collection: MM1R_ATCC cell viability assay (AID 1918981); note: nearly all actives have a fitted effect of over 35% in size
Method in brief: as §4

[13] = Quantitative High-Throughput drug screen in 47 multiple myeloma cell lines against the NCATS MIPE library collection: LP1_DSMZ cell viability assay (AID 1918982); note: nearly all actives have a fitted effect of over 35% in size
Method in brief: as §4

[14] = Quantitative High-Throughput drug screen in 47 multiple myeloma cell lines against the NCATS MIPE library collection: MMM1_PLB cell viability assay (AID 1918976); note: nearly all actives have a fitted effect of over 35% in size
Method in brief: as §4

[15] = Quantitative High-Throughput drug screen in 47 multiple myeloma cell lines against the NCATS MIPE library collection: MM1S_ATCC cell viability assay (AID 1918980); note: nearly all actives have a fitted effect of over 45% in size
Method in brief: as §4

[16] = Quantitative High-Throughput drug screen in 47 multiple myeloma cell lines against the NCATS MIPE library collection: JJN3_DSMZ cell viability assay (AID 1918966; note: nearly all actives have a fitted effect of over 50% in size)
Method in brief: as §3

[17] = Quantitative High-Throughput drug screen in 47 multiple myeloma cell lines against the NCATS MIPE library collection: KMS12BM_JCRB cell viability assay (AID 1918971); note: nearly all actives have a fitted effect of over 35% in size
Method in brief: (§5)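 Myeloma cells (500 per well) were exposed to MIPE 4.0 compounds by pin transfer and incubated 48 hours at 37C, 5% CO2. Viability was read as ATP by CellTiter-Glo luminescence, normalised to DMSO (100%) and media-only (0%) wells.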

[18] = Quantitative High-Throughput drug screen in 47 multiple myeloma cell lines against the NCATS MIPE library collection: KMS26_JCRB cell viability assay (AID 1918975); note: nearly all actives have a fitted effect of over 45% in size
Method in brief: as §5
Potency is the fitted concentration of half-maximal effect.

| Compound | Potency [1] | Potency [2] | Potency [3] | Potency [4] | Potency [5] | Potency [6] | Potency [7] | Potency [8] | Potency [9] | Potency [10] | Potency [11] | Potency [12] | Potency [13] | Potency [14] | Potency [15] | Potency [16] | Potency [17] | Potency [18] |
| --- | --- | --- | --- | --- | --- | --- | --- | --- | --- | --- | --- | --- | --- | --- | --- | --- | --- | --- |
| COC(=O)[C@@H]1CC2=CC(=O)CC[C@]2(C)[C@@]23O[C@@H]2C[C@@]2(C)[C@H](CC[C@@]24CCC(=O)O4)[C@@H]13 | inactive | inactive | inactive | inactive | inactive | inactive | inactive | inactive | inactive | inactive | inactive | inactive | inactive |  |  |  |  |  |
| N#CC(=Cc1ccc(O)c(O)c1)C(=O)NCc1ccccc1 | 9.35 µM (active) | 8.33 µM (active) | 16.6 µM (active) | 7.43 µM (active) |  | 0.833 µM (active) |  | 8.33 µM (active) |  |  | inactive |  |  | 3.32 µM (active) | 26.4 µM (active) |  |  |  |
| CC(=O)NC(CS)C(=O)O (configuration not stated) | inactive | inactive | 2.96 µM (active) | inactive | inactive |  |  | inactive |  |  |  |  | inactive | 18.7 µM (active) |  |  |  |  |
| Nc1ncn([C@@H]2O[C@H](CO)[C@@H](O)[C@@H]2O)c(=O)n1 | 14.8 µM (active) | 4.69 µM (active) | 1.18 µM (active) | 18.7 µM (active) | 3.32 µM (active) | 9.35 µM (active) | 1.32 µM (active) |  |  | 3.72 µM (active) | 14.8 µM (active) | 14.8 µM (active) |  |  | 18.7 µM (active) | 11.8 µM (active) | 8.33 µM (active) | 13.2 µM (active) |
| NC1=N[C@H]2[C@H](CS[C@H]2CCCCC(=O)O)N1 | inactive | inactive | inactive | inactive | inactive | inactive | inactive |  | inactive | inactive | inactive |  | inactive |  | inactive |  | inactive | inactive |
| CC[C@@]1([C@@H]2O[C@@H]([C@H]3O[C@@](O)(CO)[C@H](C)C[C@H]3C)C[C@H]2C)CC[C@H]([C@]2(C)CC[C@]3(C[C@H](O)[C@@H](C)[C@@H]([C@@H](C)[C@@H](OC)[C@H](C)C(=O)O)O3)O2)O1 | 0.512 µM (active) | 0.229 µM (active) | 0.257 µM (active) |  | 3.23 µM (active) |  | 0.0911 µM (active) | 0.0512 µM (active) |  | 0.288 µM (active) |  | 0.229 µM (active) | 0.0645 µM (active) | 0.575 µM (active) | 0.182 µM (active) | 0.257 µM (active) | 0.0457 µM (active) | 0.182 µM (active) |
| O=c1c(O)c(-c2ccc(O)c(O)c2)oc2cc(O)ccc12 | 13.2 µM (active) | 13.2 µM (active) | 7.43 µM (active) | 26.4 µM (active) | 8.33 µM (active) |  |  |  | 18.7 µM (active) | 18.7 µM (active) | 23.5 µM (active) | 23.5 µM (active) | 23.5 µM (active) | 26.4 µM (active) | 23.5 µM (active) | 20.9 µM (active) | 26.4 µM (active) |  |
| C=C1CCC2[C@](C)(CO)C(O)CC[C@]2(C)C1CC=C1C(=O)OCC1O (some centres not stated) | inactive | inactive | inactive | inactive | inactive |  | inactive |  |  |  | inactive |  | inactive |  | inactive |  |  |  |
| O=C(Nc1cc2cc[nH]c2cn1)c1ccccc1 | 7.43 µM (active) | 7.43 µM (active) | 8.33 µM (active) | 9.35 µM (active) | 8.33 µM (active) | 13.2 µM (active) | 8.33 µM (active) | 9.35 µM (active) | 3.72 µM (active) | 8.33 µM (active) |  |  |  |  | 14.8 µM (active) | 9.35 µM (active) | 14.8 µM (active) | 11.8 µM (active) |
| CC(C=CC1=C(C)CCCC1(C)C)=CC=CC(C)=CC(=O)Nc1ccc(O)cc1 | 17.1 µM (active) | 5.4 µM (active) | 13.6 µM (active) | 19.1 µM (active) | 12.1 µM (active) | 8.55 µM (active) | 3.82 µM (active) |  |  | 21.5 µM (active) | 21.5 µM (active) | 17.1 µM (active) | 17.1 µM (active) | 21.5 µM (active) | 48.1 µM (active) | 21.5 µM (active) | 17.1 µM (active) | 19.1 µM (active) |
| N#CC(=C(O)c1ccc(Cl)cc1Cl)c1nc2cc(Cl)ccc2c(=O)[nH]1 | inactive | inactive | inactive |  |  | inactive | inactive | inactive | inactive | inactive |  | inactive | inactive | inactive | inactive |  | inactive |  |
| CN[C@@H]1C[C@H]2O[C@@](C)([C@H]1OC)n1c3ccccc3c3c4c(c5c6ccccc6n2c5c31)C(=O)N[C@H]4O | 0.0296 µM (active) | 0.148 µM (active) | 0.0418 µM (active) | 0.526 µM (active) | 0.132 µM (active) | 0.148 µM (active) |  |  |  | 0.118 µM (active) | 0.935 µM (active) | 0.372 µM (active) | 1.05 µM (active) | 1.48 µM (active) | 0.332 µM (active) | 1.66 µM (active) |  | 1.66 µM (active) |
